Experimental data taken from the supplement of paper PMC8728848.
Only a selection was taken, and the strongest signals are over-represented in it overall.

How the values were obtained:
Test in all cases: glycan array binding signal (z-score within array); higher = stronger binding
Conditions in all cases: glycan notation: IUPAC condensed, linker removed
[1] = biological target: Fuc(a1-2)[Gal(a1-3)]Gal(b1-4)GlcNAc(b1-2)Man(a1-3)[Fuc(a1-2)[Gal(a1-3)]Gal(b1-4)GlcNAc(b1-2)Man(a1-6)]Man(b1-4)GlcNAc(b1-4)GlcNAc
Method in brief: (§1)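 Columns mapping to the same glycan were averaged after glycan names were converted to IUPAC-condensed notation. The data come from 3228 arrays in the Consortium for Functional Glycomics database, limited to those with an available protein sequence. Binding is reported as a within-array Z-score averaged across arrays of one protein sequence and across linkers.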

[2] = biological target: Fuc(a1-2)[Gal(a1-3)]Gal(b1-4)[Fuc(a1-3)]Glc
Method in brief: as §1

[3] = biological target: Fuc(a1-2)[GalNAc(a1-3)]Gal(b1-4)[Fuc(a1-3)]GlcNAc(b1-3)GalNAc
Method in brief: as §1

[4] = biological target: Fuc(a1-3)GlcNAc
Method in brief: as §1

[5] = biological target: Gal(b1-3)GlcNAc(b1-3)Gal(b1-4)GlcNAc(b1-6)[Gal(b1-3)GlcNAc(b1-3)]Gal(b1-4)Glc
Method in brief: as §1

[6] = biological target: Gal(b1-4)GlcNAc(b1-2)[Gal(b1-4)GlcNAc(b1-4)]Man(a1-3)[Gal(b1-4)GlcNAc(b1-2)[Gal(b1-4)GlcNAc(b1-6)]Man(a1-6)]Man(b1-4)GlcNAc(b1-4)GlcNAc
Method in brief: as §1

[7] = biological target: Gal(b1-4)GlcNAc(b1-3)[Gal(b1-4)GlcNAc(b1-6)]GalNAc
Method in brief: as §1

[8] = biological target: Gal(b1-4)GlcNAc(b1-3)[GlcNAc(b1-6)]Gal(b1-4)GlcNAc
Method in brief: as §1

[9] = biological target: GalNAc(b1-3)GalNAc
Method in brief: as §1

[10] = biological target: GlcNAc(a1-4)Gal(b1-4)GlcNAc(b1-3)Gal(b1-4)GlcNAc
Method in brief: as §1

[11] = biological target: GlcNAc(b1-2)[GlcNAc(b1-4)]Man(a1-3)[GlcNAc(b1-2)Man(a1-6)]Man(b1-4)GlcNAc(b1-4)GlcNAc
Method in brief: as §1

[12] = biological target: GlcNAc(b1-2)[GlcNAc(b1-6)]Man(a1-6)[GlcNAc(b1-2)Man(a1-3)]Man(b1-4)GlcNAc(b1-4)GlcNAc
Method in brief: as §1

[13] = biological target: GlcNAc(b1-4)GlcNAc
Method in brief: as §1

[14] = biological target: GlcNAc(b1-4)GlcNAc(b1-4)GlcNAc(b1-4)GlcNAc(b1-4)GlcNAc(b1-4)GlcNAc
Method in brief: as §1

[15] = biological target: GlcNAc(b1-6)Gal(b1-4)GlcNAc
Method in brief: as §1

[16] = biological target: GlcNAc6S(b1-3)Gal(b1-4)GlcNAc
Method in brief: as §1

[17] = biological target: Kdn(a2-3)Gal(b1-4)Glc
Method in brief: as §1

[18] = biological target: Man(a1-2)Man(a1-2)Man(a1-3)Man
Method in brief: as §1

[19] = biological target: Man(a1-2)Man(a1-2)Man(a1-6)[Man(a1-3)]Man
Method in brief: as §1

[20] = biological target: Man(a1-2)Man(a1-3)[Man(a1-2)Man(a1-6)]Man(a1-6)[Man(a1-2)Man(a1-2)Man(a1-3)]Man
Method in brief: as §1

[21] = biological target: Man(a1-2)Man(a1-3)[Man(a1-2)Man(a1-6)]Man(a1-6)[Man(a1-2)Man(a1-2)Man(a1-3)]Man(b1-4)GlcNAc(b1-4)GlcNAc
Method in brief: as §1

[22] = biological target: Man(a1-2)Man(a1-3)[Man(a1-6)]Man(a1-6)[Man(a1-2)Man(a1-3)]Man(b1-4)GlcNAc(b1-4)GlcNAc
Method in brief: as §1

[23] = biological target: Man(a1-2)Man(a1-6)[Man(a1-3)]Man(a1-6)[Man(a1-2)Man(a1-2)Man(a1-3)]Man
Method in brief: as §1

[24] = biological target: Man(a1-2)Man(a1-6)[Man(a1-3)]Man(a1-6)[Man(a1-2)Man(a1-2)Man(a1-3)]Man(b1-4)GlcNAc(b1-4)GlcNAc
Method in brief: as §1

[25] = biological target: Man(a1-3)[Man(a1-6)]Man
Method in brief: as §1

[26] = biological target: Man(a1-3)[Man(a1-6)]Man(a1-6)[Man(a1-2)Man(a1-3)]Man(b1-4)GlcNAc(b1-4)GlcNAc
Method in brief: as §1

[27] = biological target: Neu5Ac(a2-3)Gal(b1-3)GlcNAc6S
Method in brief: as §1

[28] = biological target: Neu5Ac(a2-3)Gal(b1-4)GlcNAc(b1-3)Gal(b1-4)GlcNAc
Method in brief: as §1

[29] = biological target: Neu5Ac(a2-3)Gal(b1-4)[Fuc(a1-3)]GlcNAc
Method in brief: as §1

[30] = biological target: Neu5Ac(a2-3)GalNAc
Method in brief: as §1

[31] = biological target: Neu5Ac(a2-3)[GalNAc(b1-4)]Gal(b1-4)Glc
Method in brief: as §1

[32] = biological target: Neu5Ac(a2-6)Gal(b1-4)GlcNAc(b1-3)Gal(b1-3)GlcNAc
Method in brief: as §1

[33] = biological target: Neu5Ac(a2-6)Gal(b1-4)GlcNAc(b1-3)Gal(b1-4)GlcNAc
Method in brief: as §1

[34] = biological target: Neu5Ac(a2-6)Gal(b1-4)GlcNAc(b1-3)Gal(b1-4)[Fuc(a1-3)]GlcNAc(b1-3)Gal(b1-4)[Fuc(a1-3)]GlcNAc
Method in brief: as §1

[35] = biological target: Neu5Ac(a2-8)Neu5Ac(a2-3)[Gal(b1-3)GalNAc(b1-4)]Gal(b1-4)Glc
Method in brief: as §1

[36] = biological target: Neu5Ac(a2-8)Neu5Ac(a2-8)Neu5Ac(a2-3)[GalNAc(b1-4)]Gal(b1-4)Glc
Method in brief: as §1

[37] = biological target: Neu5Gc(a2-6)GalNAc
Method in brief: as §1

[38] = biological target: Neu5Gc(b2-6)Gal(b1-4)GlcNAc
Method in brief: as §1

[39] = biological target: Fuc(a1-2)[Gal(a1-3)]Gal(b1-4)GlcNAc
Method in brief: as §1

[40] = biological target: Fuc(a1-2)[GalNAc(a1-4)]Gal(b1-4)GlcNAc
Method in brief: as §1

[41] = biological target: Gal(b1-3)GalNAc
Method in brief: as §1

[42] = biological target: Gal(b1-3)GalNAc(b1-3)Gal(a1-4)Gal(b1-4)Glc
Method in brief: as §1

[43] = biological target: Gal(b1-3)GlcNAc(b1-3)Gal(b1-4)Glc
Method in brief: as §1

[44] = biological target: Gal(b1-4)Glc6S
Method in brief: as §1

[45] = biological target: Gal(b1-4)GlcNAc(b1-3)Gal(b1-4)Glc
Method in brief: as §1

[46] = biological target: Gal3S(b1-4)Glc
Method in brief: as §1

[47] = biological target: Gal3S6S(b1-4)GlcNAc6S
Method in brief: as §1

[48] = biological target: GalNAc(a1-3)Gal
Method in brief: as §1

[49] = biological target: Glc(a1-6)Glc(a1-6)Glc
Method in brief: as §1

[50] = biological target: GlcNAc(b1-2)Gal(b1-3)GalNAc
Method in brief: as §1

[51] = biological target: Neu5Ac(a2-3)Gal(b1-3)GlcNAc
Method in brief: as §1

[52] = biological target: Neu5Ac(a2-3)Gal(b1-4)Glc
Method in brief: as §1

[53] = biological target: Neu5Ac(a2-3)Gal(b1-4)GlcNAc6S
Method in brief: as §1

[54] = biological target: Neu5Ac(a2-6)GalNAc
Method in brief: as §1

B1: CVN (Nostoc ellipsosporum), P81180 (protein)
chain: LGKFSQTCYNSAIQGSVLTSTCERTNGGYNTSSIDLNSVIENVDGSLKWQPSNFIETCRNTQLAGSSELAAECKTRAQQFVSTKINLDDHIANIDGTLKYE
In the case of B1, the “glycan array binding signal (z-score)” value [1] is reported as 0.048, the “glycan array binding signal (z-score)” value [2] is reported as -0.107 and the “glycan array binding signal (z-score)” value [3] is reported as 0.522. For the same binder, the “glycan array binding signal (z-score)” value [4] was -0.306, the “glycan array binding signal (z-score)” value [5] was -0.301 and the “glycan array binding signal (z-score)” value [6] was 5.21. For the same binder, the “glycan array binding signal (z-score)” value [7] was -0.095, the “glycan array binding signal (z-score)” value [8] was -0.306 and the “glycan array binding signal (z-score)” value [9] was -0.306. The “glycan array binding signal (z-score)” value [10] was -0.203, the “glycan array binding signal (z-score)” value [11] was 0.024 and the “glycan array binding signal (z-score)” value [12] was -0.3. The “glycan array binding signal (z-score)” value [13] was -0.301, the “glycan array binding signal (z-score)” value [14] was -0.306 and the “glycan array binding signal (z-score)” value [15] was -0.302. For the same binder, the “glycan array binding signal (z-score)” value [16] was -0.222, the “glycan array binding signal (z-score)” value [17] was -0.296 and the “glycan array binding signal (z-score)” value [18] was 5.16. For the same binder, the “glycan array binding signal (z-score)” value [19] was 5.83, the “glycan array binding signal (z-score)” value [20] was 7.15 and the “glycan array binding signal (z-score)” value [21] was 5.21. For the same binder, the “glycan array binding signal (z-score)” value [22] was 5.58, the “glycan array binding signal (z-score)” value [23] was 7.23 and the “glycan array binding signal (z-score)” value [24] was 6.39. The “glycan array binding signal (z-score)” value [25] was -0.299, the “glycan array binding signal (z-score)” value [26] was 4.22 and the “glycan array binding signal (z-score)” value [27] was -0.304. For the same binder, the “glycan array binding signal (z-score)” value [28] was -0.3, the “glycan array binding signal (z-score)” value [29] was -0.268 and the “glycan array binding signal (z-score)” value [30] was -0.303. The “glycan array binding signal (z-score)” value [31] was -0.305, the “glycan array binding signal (z-score)” value [32] was -0.302 and the “glycan array binding signal (z-score)” value [33] was -0.284. The “glycan array binding signal (z-score)” value [34] was 0.537, the “glycan array binding signal (z-score)” value [35] was -0.246 and the “glycan array binding signal (z-score)” value [36] was -0.237. The “glycan array binding signal (z-score)” value [37] was -0.308 and the “glycan array binding signal (z-score)” value [38] was -0.306.

B2: DCAL1 (Homo sapiens), Q8IZS7 (protein)
chain: MVSNFFHVIQVFEKSATLISKTEHIGFVIYSWRKSTTHLGSRRKFAISIYLSEVSLQKYDCPFSGTSFVVFSLFLICAMAGDVVYADIKTVRTSPLELAFPLQRSVSFNFSTVHKSCPAKDWKVHKGKCYWIAETKKSWNKSQNDCAINNSYLMVIQDITAMVRFNI
With B2 the “glycan array binding signal (z-score)” value [39] was -0.172, the “glycan array binding signal (z-score)” value [40] was -0.139 and the “glycan array binding signal (z-score)” value [41] was -0.214. The “glycan array binding signal (z-score)” value [42] was -0.25, the “glycan array binding signal (z-score)” value [43] was -0.181 and the “glycan array binding signal (z-score)” value [44] was -0.212. The “glycan array binding signal (z-score)” value [45] was 1.75, the “glycan array binding signal (z-score)” value [46] was -0.249 and the “glycan array binding signal (z-score)” value [47] was 1.34. For the same binder, the “glycan array binding signal (z-score)” value [48] was -0.202, the “glycan array binding signal (z-score)” value [49] was -0.234 and the “glycan array binding signal (z-score)” value [50] was -0.121. The “glycan array binding signal (z-score)” value [19] was -0.251, the “glycan array binding signal (z-score)” value [21] was 5.03 and the “glycan array binding signal (z-score)” value [25] was -0.223. The “glycan array binding signal (z-score)” value [51] was -0.253, the “glycan array binding signal (z-score)” value [52] was -0.211 and the “glycan array binding signal (z-score)” value [53] was -0.184. For the same binder, the “glycan array binding signal (z-score)” value [33] was -0.203 and the “glycan array binding signal (z-score)” value [54] was 0.533.
